Several values for one entry are separate records, joined by “and”; a condition that tells them apart may be missing. Equal entries are not always repeated. Inconclusive results are not listed. Some structures have more than one record in an assay (separate samples or runs), and their calls can disagree. Activity calls are given as the source filed them. The call rests on the fitted dose curve; in most records, active means well fitted curve in the direction sought with a large enough effect; inconclusive means small, poorly fitted or top-dose-only effect, or another doubt; inactive means no such curve, though single readings can be large; an effect the other way counts as inactive or inconclusive.
Experiments:
[1] = system: W2; assay: qHTS profiling for inhibitors of Plasmodium falciparum proliferation (AID 504749); further: nearly all actives have a fitted effect of over 60% in size; further: potency means the concentration at half of the fitted maximal effect; conditions: P. falciparum in erythrocytes, SYBR Green DNA, 72 h; series mostly up to 28.7 µM
Outline: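 Infected RBCs, 0.3% parasitemia/2.5% Hct final; cpd 72 h, 37 C, 5% CO2; lysis buffer with saponin/triton/SYBR Green I, o/n RT dark; FI 485/535; norm. to artemisinin (0.29 uM) and DMSO.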

[2] = system: CRL-7250; assay: Cytotoxic Profiling of Annotated Libraries Using Quantitative High-Throughput Screening (AID 1296008); conditions: Five cell lines viability, CellTiter-Glo ATP luminescence, 48-72 h; max response: active compounds read low; further: nearly all actives have a fitted effect of over 60% in size; further: potency means the concentration at half of the fitted maximal effect; on max response: on the % scale 0 is the no-effect control and ±100 the full control effect
Outline: (§1)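 Cytotoxicity was measured as CellTiter-Glo ATP luminescence, read after 10 min at room temperature. Compound treatment of the cells lasted 48 or 72 hr at 37 degrees Celsius in a qHTS format.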

[3] = system: HEK293; assay: as above; conditions: Five cell lines viability, CellTiter-Glo ATP luminescence, 48-72 h; max response: active compounds read low
Outline: as §1

[4] = system: HaCat; assay: as above; conditions: Five cell lines viability, CellTiter-Glo ATP luminescence, 48-72 h; max response: active compounds read low
Outline: as §1

[5] = system: KB-3-1; assay: as above; conditions: Five cell lines viability, CellTiter-Glo ATP luminescence, 48-72 h; max response: active compounds read low
Outline: as §1

[6] = system: NIH3T3; assay: as above; conditions: Five cell lines viability, CellTiter-Glo ATP luminescence, 48-72 h; max response: active compounds read low
Outline: as §1

[7] = system: MCC-13; assay: qHTS assay to identify novel small-molecules to repurpose for Merkel cell carcinoma treatment (AID 1296009); conditions: MCC and control cell lines, CellTiter-Glo viability, 72 h; series mostly up to 46 µM; further: nearly all actives have a fitted effect of over 60% in size; further: potency means the concentration at half of the fitted maximal effect
Outline: (§2)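 72 hr, 37 degree celsius; NPC 8-pt / MIPE 11-pt dose response; compound pinned in DMSO; CellTiter-Glo, 10 min RT, luminescence; normalized to no-cell and DMSO controls.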

[8] = system: MCC-26; assay: as above; conditions: MCC and control cell lines, CellTiter-Glo viability, 72 h; series mostly up to 46 µM
Outline: as §2

[9] = system: MKL-1; assay: as above; conditions: MCC and control cell lines, CellTiter-Glo viability, 72 h; series mostly up to 46 µM
Outline: as §2

[10] = system: MKL-2; assay: as above; conditions: MCC and control cell lines, CellTiter-Glo viability, 72 h; series mostly up to 46 µM
Outline: as §2

[11] = system: UISO; assay: as above; conditions: MCC and control cell lines, CellTiter-Glo viability, 72 h; series mostly up to 46 µM
Outline: as §2

[12] = system: WaGa; assay: as above; conditions: MCC and control cell lines, CellTiter-Glo viability, 72 h; series mostly up to 46 µM
Outline: as §2

[13] = system: C33A; assay: Primary qHTS to identify gynecologic anti-cancer compounds using libraries of approved drugs and bioactive compounds (AID 1345084); conditions: Gynecologic cancer cell panel viability, ATPlite luminescence, 48 h; series mostly up to 57.5 µM; further: on the % scale 0 is the no-effect control and ±100 the full control effect; nearly all actives have a fitted effect of over 55% in size
Outline: (§3)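 Cells, 1,000 per well, were allowed to settle for 16 h at 37 C before compound addition. Five concentrations were tested for 48 h, and viability was read by ATPlite luminescence after 15 min at room temperature.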

[14] = system: CAOV3; assay: as above; conditions: Gynecologic cancer cell panel viability, ATPlite luminescence, 48 h; series mostly up to 57.5 µM
Outline: as §3

[15] = system: CASKI; assay: as above; conditions: Gynecologic cancer cell panel viability, ATPlite luminescence, 48 h; series mostly up to 57.5 µM
Outline: as §3

[16] = system: Es-2; assay: as above; conditions: Gynecologic cancer cell panel viability, ATPlite luminescence, 48 h; series mostly up to 57.5 µM
Outline: as §3

[17] = system: HeLa; assay: as above; conditions: Gynecologic cancer cell panel viability, ATPlite luminescence, 48 h; series mostly up to 57.5 µM
Outline: as §3

[18] = system: HEK293T; assay: qHTS assay to identify novel small-molecules to repurpose for Merkel cell carcinoma treatment (AID 1296009); conditions: MCC and control cell lines, CellTiter-Glo viability, 72 h; at 44.8 µM (top of the series) unless noted; further: nearly all actives have a fitted effect of over 60% in size; further: potency means the concentration at half of the fitted maximal effect
Outline: as §2

[19] = system: HACAT; assay: as above; conditions: MCC and control cell lines, CellTiter-Glo viability, 72 h
Outline: as §2

[20] = system: NIH3T3; assay: as above; conditions: MCC and control cell lines, CellTiter-Glo viability, 72 h; at 44.8 µM (top of the series) unless noted
Outline: as §2

[21] = at 44.8 µM (top of the series) unless noted

CCCCc1ncc(/C=C(\Cc2cccs2)C(=O)O)n1Cc1ccc(C(=O)O)cc1
inactive: Potency [1] | max response [2] 0.696% | outcome [2] | max response [3] 1.61% and 1.3% | max response [4] -8.96% | max response [5] -5.45% and 6.97% | max response [6] -1.7% | Potency [7] | Potency [8] | Potency [9] | Potency [10] | Potency [11] | Potency [12] | Potency [13] | Potency [14] | Potency [15] | Potency [16] | Potency [17]

COc1ccc(Cl)cc1C(=O)NCCc1ccc(S(=O)(=O)NC(=O)NC2CCCCC2)cc1
inactive: max response [2] -1.35% and -10.9% | max response [3] -12.8% | outcome [3] | max response [4] 2.84% and -12.6% | max response [5] -9.53% | outcome [5] | max response [6] -5.68% and -4.29% | outcome [18] | Potency [7] | Potency [8] | Potency [9] | Potency [10] | Potency [11] | Potency [12] | Potency [13] | Potency [15] | Potency [16] | Potency [17]

CN(N=O)C(=O)N[C@@H]1[C@@H](O)[C@H](O)[C@@H](CO)O[C@@H]1O
inactive: outcome [2] | outcome [3] | outcome [4] | max response [5] 28.6% | outcome [6] | outcome [19, 21] | outcome [18] | Potency [7] | Potency [8] | Potency [9] | Potency [10] | outcome [20] | Potency [11] | Potency [12] | Potency [13] | Potency [14] | Potency [15] | Potency [16] | Potency [17]

O=C(CCCN1CCN(c2ccccn2)CC1)c1ccc(F)cc1
inactive: Potency [1] | max response [2] -29% | outcome [2] | max response [3] -14.9% | max response [4] -5.51% and 4.13% | max response [5] 7.83% and 2.47% | max response [6] -7% and 0.386% | Potency [7] | Potency [9] | Potency [10] | Potency [12] | Potency [13] | Potency [15] | Potency [16] | Potency [17]

CC(=O)NC(Cc1ccccc1)C(=O)O (stereo not given)
inactive: max response [2] 2.75% | outcome [2] | max response [3] 1.21% and -5.41% | max response [4] -9.27% | outcome [4] | max response [5] 1.12% and 4.36% | max response [6] 0.258% and -10.1% | outcome [19, 21] inactive [at 92 µM] | Potency [7] | Potency [8] | Potency [9] | Potency [10] | Potency [11] | Potency [12] | Potency [13] | Potency [14] | Potency [15] | Potency [16] | Potency [17]

C[C@@H]1CN(c2c(F)c(F)c3c(=O)c(C(=O)O)cn(C4CC4)c3c2F)C[C@H](C)N1
inactive: Potency [1] | max response [2] -3.49% and -4.42% | max response [3] -18.5% and -5.83% | outcome [4] | max response [5] -12.7% | outcome [5] | max response [6] -2.2% and -0.725% | outcome ([19]; at 9.27 µM (top of the series)) | outcome ([19]; at 17.4 µM (top of the series)) | Potency [7] | Potency [8] | Potency [9] | Potency [10] | Potency [11] | Potency [12] | Potency [13] | Potency [14] | Potency [15] | Potency [16] | Potency [17]

Cc1cc(C(C#N)c2ccc(Cl)cc2)c(Cl)cc1NC(=O)c1cc(I)cc(I)c1O (stereo not given)
active: Potency [3] 23.7 µM | Potency [12] 10.6 µM
inactive: max response [2] -2.5% | outcome [2] | max response [3] -12.9% | max response [4] -17.7% | outcome [4] | outcome [5] | max response [6] -5.52% | outcome [6] | outcome [19, 21] | Potency [7] | Potency [9] | Potency [10] | outcome [20] | Potency [13] | Potency [15] | Potency [16] | Potency [17]

O=c1[nH]cnc2c1ncn2[C@@H]1O[C@H](CO)[C@@H](O)[C@H]1O
inactive: max response [2] -10.1% and -4.73% | max response [3] 3.98% | outcome [3] | outcome [4] | max response [5] 7.98% | outcome [5] | max response [6] 0.16% | outcome [6] | outcome [19, 21] | outcome [18] | Potency [7] | Potency [9] | Potency [10] | outcome [20] | Potency [11] | Potency [12] | Potency [13] | Potency [14] | Potency [15] | Potency [16] | Potency [17]

CNC(=O)Oc1ccc2c(c1)[C@]1(C)CCN(C)[C@@H]1N2C
inactive: outcome [2] | outcome [3] | max response [4] -0.257% | outcome [4] | max response [5] -5.47% | outcome [5] | max response [6] -4.44% | outcome [6] | outcome [19, 21] | outcome [18] | Potency [7] | Potency [8] | Potency [9] | Potency [10] | outcome [20] | Potency [11] | Potency [12] | Potency [13] | Potency [15] | Potency [16] | Potency [17]
active: Potency [1] 1.51 µM

CCOc1ccc2ccccc2c1C(=O)N[C@@H]1C(=O)N2[C@@H]1SC(C)(C)[C@@H]2C(=O)O
inactive: outcome [2] | max response [3] 0.937% | outcome [3] | max response [4] 4.96% | outcome [4] | max response [5] -11.5% and -0.445% | max response [6] -3.18% and 1.59% | outcome [19, 21] | outcome [18] | Potency [7] | Potency [9] | Potency [10] | Potency [11] | Potency [12] | Potency [13] | Potency [14] | Potency [15] | Potency [16] | Potency [17]

Source: PubChem BioAssay (NCATS)
